Consider 40 compounds from PubChem BioAssay (NCATS).

Records with an inconclusive call do not appear. Activity calls are given as the source filed them. The call rests on the fitted dose curve; in most records, active means well fitted activation curve with a large enough effect; inconclusive means small, poorly fitted or top-dose-only effect, or another doubt; inactive means no such curve, though single readings can be large or run the other way.
Potency means the concentration at half of the fitted maximal effect.

The target in the experiment is Rap guanine nucleotide exchange factor 3 (Homo sapiens) (UniProt O95398). The experiment is described as follows: Counterscreen qHTS for agonist of cAMP-regulated guanine nucleotide exchange factor 3 (EPAC1) (AID 1645889). Further: nearly all actives have a fitted effect of over 40% in size. On activation: % of control where 0% means no effect. Conditions: EPAC1 Rap1B-BODIPY-GDP exchange, fluorescence; series mostly up to 154 µM; activation: at the top concentration. The method in brief: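 Measured: fluorescence of BODIPY-GDP bound to Rap1B, which falls as exchange proceeds. Conditions include 50 uM competing GDP, 5 and 30 min reads, and a later cAMP challenge for antagonist detection.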
(The purpose of a counterscreen is to sort out artefacts and off-target activity.)
`COC(=O)c1cc(OC)nc2ccc(Br)cc12`: the “activation” value is -0.285% (inactive). Still for that read-out and setting: with `C=CCc1cc(/C=C/c2nc(O)c([N+](=O)[O-])c(=O)[nH]2)cc(OC)c1O` the figure was 11.4% (inactive); with `COc1ccc2nc(N3CCN(C(=O)C4CC4)CC3)sc2c1`, 2.02% (inactive); with `O=C(O)CN1C(=O)/C(=C\c2ccccc2OCc2ccc(Cl)cc2Cl)SC1=S`, 3.68% [at 30.8 µM] (inactive).

Consider `NS(=O)(=O)c1ccc(-c2cccc(/C=C3\SC(=O)NC3=O)c2)cc1`, for which the “activation” value is 7.99% (inactive). Still for that read-out and setting: then `O=C(Nc1cc(C(=O)Nc2ccccc2C(=O)O)cc(C(=O)Nc2ccccc2C(=O)O)c1)c1ccccc1`, with 19.7% [at 30.8 µM] (inactive); and `Cc1cc(S(=O)(=O)Nc2ccccc2C)ccc1F`, with -0.0408% (inactive); and `COc1ccc(NC(=O)c2ccc(NC3=NC4CS(=O)(=O)CC4S3)cc2)cc1` (stereo not given), with 0.693% [at 30.8 µM] (inactive). Same read-out and setting: with `COc1cc2ccccc2cc1C(=O)N1CC(C)CC(C)C1` (stereo not given) the figure was 27.4% [at 30.8 µM] (inactive); with `COc1cc(/C=C2\SC(=S)N(NS(=O)(=O)c3ccccc3)C2=O)ccc1O`, 19.2% (inactive). As to `O=C1c2ccccc2S(=O)(=O)c2cc(N3CCC4(CC3)OCCO4)ccc21`, the Potency is 14.1 µM (active).

`O=c1oc(-c2ccccc2)c(-c2ccccc2)c2ccccc12`: the “activation” value is 23.9% (inactive).

`CCOC(=O)Cn1c(=O)oc2cc(S(=O)(=O)Nc3c(C)cc(C)cc3C)ccc21`: the activation was 25.1% [at 30.8 µM] (inactive). Consider `CC1Cc2nc(SCC(=O)NCc3ccccc3)n(Cc3ccccc3)c(=O)c2S1` (stereo not given), for which the activation is 14% [at 30.8 µM] (inactive). As for `Cc1[nH]n(-c2ccccc2)c(=O)c1C(c1cc(Cl)ccc1O)c1c(C)[nH]n(-c2ccccc2)c1=O`, the Potency was 2.51 µM (active). With `CN(CC(=O)Nc1cccc(F)c1)C(=O)CN1c2cccc3cccc(c23)S1(=O)=O`, the “activation” value was 18.9% (inactive).

With `CCc1nnc(NS(=O)(=O)c2ccc(NC(=S)NC(=O)/C=C/c3ccccc3)cc2)s1`, the “activation” value is 2.17% (inactive). Consider `CCN1C/C(=C/c2ccc(N3CCOCC3)cc2)C(=O)/C(=C/c2ccc(N3CCOCC3)cc2)C1`, for which the Potency was 39.8 µM (active). In the case of `COC(=O)C1(Cc2ccccc2)NC(c2ccc(F)cc2)C2C(=O)N(C)C(=O)C21` (stereo not given), the activation was 3.32% [at 30.8 µM] (inactive). For the compound `O=C1NC(=Nc2ccccc2Cl)S/C1=C\c1cccc([N+](=O)[O-])c1O`, the “activation” value was -6.8% (inactive). `Cc1ccccc1N(CC(=O)NC1CCCC1)C(=O)c1csnn1`: the activation is -0.253% [at 30.8 µM] (inactive). With `CCOC(=O)C1=C(C)N=C2SC=C(C)N2C1c1ccc(OC)cc1` (stereo not given), the “activation” value is 5.04% (inactive). Same read-out and setting: with `COc1nc(C)cc(C)c1S(=O)(=O)c1ccccc1C` the figure was -3.3% (inactive); with `CC1(C)Cc2ccccc2-c2nnc(-c3ccc4ccccc4n3)n21`, -1.21% (inactive); with `CC(C)CCNC1c2ccccc2C(=O)N1Cc1ccccc1` (stereo not given), 2.24% [at 30.8 µM] (inactive). On to `O=C(CCC1CCCC1)Nc1ccc([N+](=O)[O-])cn1`, for which the “activation” value was 25.4% (inactive). Same read-out and setting: then `COc1cccc(C2=NN(C(C)=O)C(c3cccs3)C2)c1` (stereo not given), with 7.07% (inactive); and `CCOc1ccc(N2C(=O)Nc3ccccc3C2(O)C(=O)NCc2ccc(C)cc2)cc1` (stereo not given), with 7.84% [at 30.8 µM] (inactive). Same read-out and setting: with `CCOc1cc(/C=N/Nc2ccc(S(=O)(=O)Nc3ccccc3C(=O)O)cc2[N+](=O)[O-])cc(Cl)c1O` the figure was 9.68% (inactive).

In the case of `COc1cc(/C=C2\SC(=O)N(c3ccccc3Cl)C2=O)cc([N+](=O)[O-])c1O`, the “activation” value is 22.4% (inactive).

Turning to `CC1S/C(=N/N=C2CCC(C(C)(C)C)CC2)NC1=O` (stereo not given), the activation was 18.6% [at 30.8 µM] (inactive).

In the case of `CC(=O)c1cccc(OC(=O)C2=CC=CN3CCS(=O)(=O)N=C23)c1`, the “activation” value is 12.8% (inactive). With `COc1ccccc1Cn1c(=O)oc2ccc(C)cc21`, the “activation” value is 24.3% (inactive).

`O=C(NC1CCC(O)CC1)c1cccc2cccnc12` (stereo not given): the “activation” value is 14.2% (inactive). On the same count and under the same terms, then `O=C(c1ccccc1[N+](=O)[O-])N1CCN(c2ccc(N3CCOCC3)nn2)CC1`, with 11.9% (inactive); and `CN(Cc1ccccc1N1CCCC1)C(=O)c1cc2ccccc2o1`, with 17.8% [at 30.8 µM] (inactive). Still for that read-out and setting: with `CC1CCC2=NN(C(=O)c3ccco3)C(O)(C(F)(F)F)C2C1` (stereo not given) the figure was -2.19% [at 30.8 µM] (inactive); with `CCOc1cc(C2C3=C(CC(C)(C)CC3=O)N(CCOC)C3=C2C(=O)CC(C)(C)C3)ccc1O`, -9.95% (inactive); with `Nc1[nH]c(C(=O)c2ccccc2)c(-c2ccccc2C(F)(F)F)c1C(=O)NCCc1cccs1`, -2.55% (inactive). Turning to `CCCCCC1CCC(c2ccc(C(N)=O)cc2)CC1` (stereo not given), the “activation” value is -11.7% (inactive).
